Test results published in PubChem BioAssay AID540276 (National Center for Advancing Translational Sciences (NCATS), 2011).
The campaign covered roughly 300,000 compounds. About 5,400 (1.8%) were called active. Another 28% or so got no clear call; they are omitted. For the sample, actives were picked, then their nearest neighbours and some compounds at random. A number with no mark means an inactive call. Calls come from the whole dose curve; tested in HEK293 cells.

Test: qHTS for inhibitors of binding or entry into cells for Marburg Virus
Settings: Marburg virus pseudotyped entry inhibition, cell reporter; series mostly up to 37.8 µM; activity change, negative = inhibition: at the top concentration
% is set by controls: 0 for no effect and ±100 for the full control effect; potency is the fitted concentration of half-maximal effect.

| SMILES | activity change, negative = inhibition | Potency |
| --- | --- | --- |
| COc1ccc([C@H]2C(C#N)=C(N)Oc3n[nH]c(C)c32)cc1CSc1ccccn1 | -7.9% |  |
| COc1ccccc1NC(=O)COC(=O)CNC(=O)C1CCCCC1 | -18.1% [at 46.1 µM] |  |
| CC(=O)c1c(OCC(=O)N(C)C2CCCCC2)ccc2c(C)cc(=O)oc12 | -3.09% |  |
| Cc1nnc(SCC(=O)NCc2ccccc2)s1 | 1.81% |  |
| Cc1cccc(C(=O)OC(C)C(=O)NC2CCCc3ccccc32)c1O (stereo not drawn) | 1.02% [at 46.1 µM] |  |
| Cc1ccc(S(=O)(=O)Nc2ccc(F)c(S(=O)(=O)N3CCOCC3)c2)cc1 | -16.5% |  |
| CCOc1cccc(NC(=O)Cn2nc(-c3ccc4c(c3)OCCO4)ccc2=O)c1 | 9.43% |  |
| COc1cccc(CNCCc2c[nH]c3ccccc23)c1OCc1ccccc1F |  | 7.3 µM (active) |
| Cc1ccc(C(c2nnnn2C(C)(C)C)N2CCc3ccccc3C2)cc1 (stereo not drawn) | -6.55% |  |
| COc1ccccc1S(=O)(=O)c1c(C)cc(C)[nH]c1=O | 11.3% [at 46.1 µM] |  |
| CCOc1ccc(CN2CCCN(C)CC2)cc1 | -2.41% |  |
| Cc1ccc(-c2csc(C(C#N)=C(O)CN3CCN(C(=O)c4ccco4)CC3)n2)cc1 | -0.39% [at 46.1 µM] |  |
| COc1ccc(/C=N/NC(=O)c2ccc3c(c2)OCCO3)c(OC)c1 | -0.257% |  |
| C#CCOc1ccc(/C=C2/C(=O)NN(c3ccccc3)C2=O)cc1OC | -1.37% |  |
| Cc1ccc(C)c(NC(=O)COC(=O)c2nn(C)c(=O)c3ccccc23)c1 | 11.2% |  |
| C[N+](C)(CCCCCC[N+](C)(C)CCCN1C(=O)c2cccc3cccc(c23)C1=O)CCCN1C(=O)c2cccc3cccc(c23)C1=O |  | 5.01 µM (active) |
| CN(C)CCCNC(=O)/C=C/c1ccc(OCc2c(F)cccc2Cl)cc1 |  | 3.98 µM (active) |
| Cc1ccc2[nH]c(=O)c(CC=C(Cl)Cl)c(C)c2c1 | 7.58% [at 46.1 µM] |  |
| CCOc1ccc(CN2CCNC(=O)C2CC(=O)NCCCC2CCCC2)cc1 (stereo not drawn) | 10.3% |  |
| COc1ccc(NS(=O)(=O)c2ccc(Oc3c(C#N)cccc3C#N)cc2)cc1 |  | 2.82 µM (active) |
| CCC(=O)Nc1cccc(NC(=O)CSc2nnc(-c3ccc(NS(C)(=O)=O)cc3)n2C)c1 | 9.87% |  |
| Cc1ccc(NS(=O)(=O)c2cccs2)cc1S(=O)(=O)N1CCCCCC1 |  | 10 µM (active) |
| O=[N+]([O-])c1ccccc1/C=C/CN1CCCC(CO)C1 (stereo not drawn) | 15.6% |  |

| SMILES | activity change, negative = inhibition | Potency |
| --- | --- | --- |
| CCC(=O)Nc1ccc(S(=O)(=O)Nc2c(NC)c3ccccc3oc2=O)cc1 | -29.2% [at 46.1 µM] |  |
| CCN(CC)CCOc1ccc2c(c1)C(=NNC(=O)c1ccccn1)c1cc(OCCN(CC)CC)ccc1-2 |  | 10.3 µM (active) |
| COc1ccccc1NC(=O)CCC(=O)N1CC(C)Oc2ccc(C)cc21 (stereo not drawn) | -6.87% [at 46.1 µM] |  |
| Cc1cc(C)c2cc(CN(Cc3nnnn3Cc3ccc(F)cc3)C3CCCC3)c(=O)[nH]c2c1 | 2.92% |  |
| CCOC(=O)C1=C(C)NC(=O)NC1c1ccccc1 (stereo not drawn) | -12.9% |  |
| CC(C)(C)c1ccc(Cn2nnc3c(=O)[nH]c(C4CCCN(C(=O)c5ccco5)C4)nc32)cc1 (stereo not drawn) |  | 10 µM (active) |
| CCOc1ccccc1NC(=O)CCc1ccc(C)o1 | -18.1% |  |
| CC(=O)Nc1ccc(S(=O)(=O)Nc2cc(C)cn(Cc3ccc(C)cc3)c2=O)cc1 | -2.78% [at 46.1 µM] |  |
| Cc1ccccc1N/N=C/c1ccc(N2CCOCC2)cc1 | 22.1% |  |
| CN1C(CC(=O)Nc2ccc(Br)cc2)c2ccccc2CC1(C)C (stereo not drawn) |  | 11.2 µM (active) |
| O=C(Nc1ccccc1)C1CCN(C(=O)c2ccc(Br)cc2)CC1 | -6.33% |  |
| COC(=O)C1(O)CC(C(C)C)=NN1C(=O)c1ccc(Cl)cc1 (stereo not drawn) | -1.26% |  |
| COc1ccc(-c2csc(NC(=O)c3ccc(N4C(=O)CCC4=O)cc3)n2)cc1OC | 3.07% [at 46.1 µM] |  |
| CC1(C)C(C=C(Cl)Cl)C1C(=O)N(Cc1ccc(Cl)cc1)C1CCS(=O)(=O)C1 (stereo not drawn) |  | 12.6 µM (active) |
| CN(C)C(=O)c1ccc(NC(=O)c2ccccc2-c2ccccc2)cc1 | 0.637% [at 46.1 µM] |  |
| Cc1ccc(NNC(=O)c2cccs2)cc1Cl |  | 6.31 µM (active) |
| O=C(CCCCCNC(=O)c1ccccc1)N/N=C/c1ccccc1 | 6.54% [at 46.1 µM] |  |
| COc1ccc2nc(/N=C(\N)NC(=O)Nc3ccccc3)nc(C)c2c1 | -30.2% |  |
| Cc1cccc(-c2nnc(SCC(=O)O)n2Cc2ccccc2)c1 | 11.9% [at 46.1 µM] |  |
| CC(=O)c1c(C)[nH]c(C(=O)COC(=O)c2cccs2)c1C | -11.6% |  |
| c1ccc(-c2ccccc2OCCN2CCCCC2)cc1 |  | 14.6 µM (active) |
| O=C(c1ccc(Cl)cc1)N1N=C(c2ccccn2)CC1(O)C(F)(F)F (stereo not drawn) |  | 7.94 µM (active) |
| CSc1ncc(C(=O)Nc2ccc(C)cc2C)c(C)n1 | -15.4% [at 46.1 µM] |  |

| SMILES | activity change, negative = inhibition | Potency |
| --- | --- | --- |
| Cc1ccc(C(=O)O)c(NC=O)c1OCc1ccccc1 | -16.2% [at 46.1 µM] |  |
| Cn1c(CNC(=O)c2ccco2)nnc1SCC(=O)N1CCN(c2ccccc2)CC1 | -1.96% [at 46.1 µM] |  |
| CCc1cccc(C)c1NC(=S)N(CCCN1CCN(C)CC1)Cc1cccs1 |  | 10 µM (active) |
| CC(C)CN1CC(C)C(=O)N(c2ccccc2)C1=S (stereo not drawn) | 0.536% [at 46.1 µM] |  |
| O=C(CCC1CCCN(C(=O)c2ccc(F)c(F)c2)C1)N1CCN(c2ccccn2)CC1 (stereo not drawn) | -24.9% |  |
| COc1ccc(C2(CNC(=O)C(c3ccccc3)c3ccccc3)CCOCC2)cc1OC | -26.8% |  |
| Cc1ccc(CNC(=O)c2c(-c3ccccc3)noc2C)cc1 | 5.17% [at 46.1 µM] |  |
| O=C(Nc1ccc(Cl)c(Cl)c1)c1ccccc1NC(=O)C1CC=CCC1C(=O)O (stereo not drawn) |  | inactive |
| C=CCNc1ncnc2ccc(Br)cc12 |  | inactive |
| COc1cccc(-c2nnc(NC(=O)c3ccc(S(=O)(=O)N(CC(C)C)CC(C)C)cc3)o2)c1 |  | 1.26 µM (active) |
| COc1ccc(C(=O)Nc2ccccc2C(=O)N2CCN(c3ccccc3)CC2)cc1 | 3.79% |  |
| Cn1c(COc2ccccc2C(C)(C)C)nc2ccccc21 | 9.63% [at 46.1 µM] |  |
| CCCc1ccc(-c2csc(NC(=O)Cc3cccs3)n2)cc1 | -11.2% |  |
| CCc1ccc(N(C(=O)c2csnn2)C(C(=O)NC2CCCCC2)c2cccnc2)cc1 (stereo not drawn) | -14.8% [at 46.1 µM] |  |
| CCCCCOc1ccc(CSC2=NCCN2)cc1[N+](=O)[O-] | -35.4% |  |
| O=C(NNc1nc(N2CCCC2)nc(N2CCCC2)n1)c1ccccc1 | -22.7% |  |
| Cc1ccc(NNC(=O)c2c(F)cccc2Cl)cc1Cl | -18.7% [at 46.1 µM] |  |
| COCCn1c(C)cc(C(=O)CSc2nnc(C3CC3)n2C2CC2)c1C | 10.6% |  |
| COc1cccc(NC(=O)CN(C)C(=O)Cc2ccc(Cl)cc2Cl)c1 | -19.1% |  |
| Cc1ccc(S(=O)(=O)N2CCCC(C(=O)N3CCN(C)CC3)C2)cc1 (stereo not drawn) | 8.49% |  |
| O=C(NC(Cc1ccccc1)C(=O)N1CCCC(C(F)(F)F)C1)c1ccccc1 (stereo not drawn) | -0.92% |  |
| O=C(NCc1nnc(SCC(=O)N2CCCCCC2)o1)c1ccc(F)cc1 | -7.97% |  |
